These results are taken from PubChem BioAssay (EPA / NIEHS).

Read-out in test [1]: Tissue plasminogen activator (tPA), PLAT (gene 5327)
The test can be described thus: BSK_BF4T_tPA: BioMAP Diversity Plus: BF4T Assay for Tissue plasminogen activator (tPA) Biomarker Activity (AID 2284272). Particulars: primary human bronchial epithelial cells with fibroblasts. The method, boiled down: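 tPA level quantified by ELISA at 24 h post-treatment in bronchial epithelial/dermal fibroblast co-cultures, gain of signal scored against DMSO baseline. Parallel cultures stained with 0.1% SRB (560 nm) to flag overt cytotoxicity.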

Read-out in test [2]: Plasminogen Activator Inhibitor-1 (PAI1), SERPINE1 (gene 5054)
In words: BSK_BF4T_PAI1: BioMAP Diversity Plus: BF4T Assay for Plasminogen Activator Inhibitor-1 (PAI1) Biomarker Activity (AID 2284273). Particulars: primary human bronchial epithelial cells with fibroblasts. The method, boiled down: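 Co-culture of human bronchial epithelial cells and dermal fibroblasts exposed to compound for 24 h. PAI-1 measured by ELISA; activity fitted in positive direction versus DMSO. Parallel SRB staining assessed overt cytotoxicity.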

Test [3] in a line: BSK_BF4T_SRB: Viability Assessment in the BioMAP Diversity Plus: BF4T Assay (AID 2284274). Particulars: primary human bronchial epithelial cells with fibroblasts. The method, boiled down: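 Co-culture of human bronchial epithelial cells and dermal fibroblasts (BioMAP BF4T) exposed 24 h. Total protein by sulforhodamine B staining (0.1% SRB after 10% TCA fixation, 560 nm) in parallel cultures; fitted vs DMSO.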

Read-out in test [4]: urokinase Plasminogen Activator (uPA), PLAU (gene 5328)
The test can be described thus: BSK_BF4T_uPA: BioMAP Diversity Plus: BF4T Assay for urokinase Plasminogen Activator (uPA) Biomarker Activity (AID 2284275). As to conditions: primary human bronchial epithelial cells with fibroblasts. The method, boiled down:
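Co-culture of human bronchial epithelial cells and dermal fibroblasts; uPA quantified by ELISA 24 hours after dosing, fitted relative to DMSO. Parallel SRB total-protein staining assessed overt cytotoxicity.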

Read-out in test [5]: Matrix Metallopeptidase 9 (MMP9), MMP9 (gene 4318)
In words: BSK_BF4T_MMP9: BioMAP Diversity Plus: BF4T Assay for Matrix Metallopeptidase 9 (MMP9) Biomarker Activity (AID 2284276). Particulars: primary human bronchial epithelial cells with fibroblasts. The method, boiled down:
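Co-culture of human bronchial epithelial cells and dermal fibroblasts dosed for 24 h; MMP-9 quantified by ELISA and fitted upward versus DMSO. Cytotoxicity monitored in parallel cultures by SRB total-protein staining at the biomarker time point.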

Read-out in test [6]: Interleukin-8 (IL8), CXCL8 (gene 3576)
In words: BSK_IMphg_IL8: BioMAP Diversity Plus: IMphg Assay for Interleukin-8 (IL8) Biomarker Activity (AID 2284277). As to conditions: primary human endothelial cells with macrophages. In outline: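 Co-culture of human venular endothelial cells and macrophages exposed to chemicals for 24 h; IL-8 quantified by ELISA and compared against the DMSO baseline, with SRB total-protein staining in parallel cultures for cytotoxicity.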

Read-out in test [7]: Intercellular Adhesion Molecule 1 (ICAM1), ICAM1 (gene 3383)
In words: BSK_BE3C_ICAM1: BioMAP Diversity Plus: BE3C Assay for Intercellular Adhesion Molecule 1 (ICAM1) Biomarker Activity (AID 2284278). As to conditions: primary human bronchial epithelial cells. Here is the method: (§1) BSK_BE3C is a cell-based, multiplexed-readout assay that uses bronchial epithelial cell, a human lung primary cell, with measurements taken at 24 hours after chemical dosing in a 96-well plate.BSK_BE3C_ICAM1 is an assay component measured in the BSK_BE3C assay. It measures ICAM-1 antibody related to regulation of gene expression using ELISA technology.Data from the assay component BSK_BE3C_ICAM1 was analyzed at the endpoint, BSK_BE3C_ICAM1, in the positive analysis fitting direction relative to DMSO as the negative control and baseline of activity. Using a type of binding reporter, gain or loss-of-signal activity can be used to understand protein changes. […]
(§2) The levels of cell surface (or secreted, indicated by the prefix "s") biomarker endpoints were measured by ELISA. Overt cytotoxicity to cells in confluent adherent cultures (all systems other than the BT system) was assessed by measuring total protein levels using sulforhodamine B (SRB) staining in parallel cultures at the time of biomarker measurements, indicated as SRB endpoints. For proliferation assays for adherent cell types, individual cell types are cultured at sub-confluence and relative cell numbers quantified by SRB staining at time points optimized for each system (48 h: 3C and CASM3C systems; 72 h: BT and HDF3CGF systems; 96 h: SAg system). […] Plates were read after 6 h.

Read-out in test [8]: Interferon-inducible T-cell alpha chemoattractant (ITAC), CXCL11 (gene 6373)
The test can be described thus: BSK_BE3C_ITAC: BioMAP Diversity Plus: BE3C Assay for Interferon-inducible T-cell alpha chemoattractant (ITAC) Biomarker Activity (AID 2284279). As to conditions: primary human bronchial epithelial cells. The method, boiled down: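 The assay measures I-TAC levels by ELISA in human primary bronchial epithelial cell cultures 24 hours after chemical treatment. Values reflect signal increase over the DMSO baseline.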

Read-out in test [9]: Interleukin-8 (IL8), CXCL8 (gene 3576)
The test can be described thus: BSK_BE3C_IL8: BioMAP Diversity Plus: BE3C Assay for Interleukin-8 (IL8) Biomarker Activity (AID 2284280). Particulars: primary human bronchial epithelial cells. The protocol: as §1, with “plate.BSK_BE3C_IL8” for “plate.BSK_BE3C_ICAM1”, “IL-8” for “ICAM-1”, “BSK_BE3C_IL8” for “BSK_BE3C_ICAM1”, “BSK_BE3C_IL8,” for “BSK_BE3C_ICAM1,”
as §2

Read-out in test [10]: Epidermal growth factor receptor (EGFR), EGFR (gene 1956)
The test can be described thus: BSK_BE3C_EGFR: BioMAP Diversity Plus: BE3C Assay for Epidermal growth factor receptor (EGFR) Biomarker Activity (AID 2284281). Particulars: primary human bronchial epithelial cells. The method, boiled down:
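Primary human lung bronchial epithelial cells; compound, 24 h; EGFR measured by ELISA; positive-direction fit vs DMSO baseline.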

Each structure is given as a SMILES string. Values joined by “and” are separate entries in the source; they are usually repeats but may differ in a detail not shown here. Identical values can stand only once. More than one record can exist for a structure, and the calls need not agree. Active and inactive are the calls of the source. The calls were made as follows: active = hit-call score of the fitted dose curve at least 0.9, where 1 is the maximum; inactive = score below 0.9.

A word on the AC50: it is the concentration giving half of the maximal activity seen. For the compound `CCNS(=O)(=O)C(F)(F)C(F)(F)C(F)(F)C(F)(F)C(F)(F)C(F)(F)C(F)(F)C(F)(F)F`, the AC50 is 7.68 µM (active) and 8.65 µM (active) in test [1]; 41.2 µM (active) in [2]; 44.7 µM (active) and 41.4 µM (active) in [3]; 47.3 µM (active) in [4]; 30 µM (active) and 39.9 µM (active) in test [5]; 21.3 µM (active) and 27.2 µM (active) in test [6]. Moreover, the AC50 is 40.3 µM (active) in test [7]; 40 µM (active) and 35.2 µM (active) in test [8]; 16.4 µM (active) and 22.6 µM (active) in test [9]; 38.2 µM (active) and 23.3 µM (active) in [10]. The result in test [2], in [4] and in test [7] was inactive.
